# Source: PubChem BioAssay
# Shown are actives, neighbours in structure and some others; about 0.45% of the full set was active somewhere.
# Anesthetic bind – candidate novel general anesthetic via apoferritin binding | hit rate 0.074% among 350,000 | AID 485281 | Potency, µM (titrated, usually from 77.5 µM), inactives show at the top dose activity change, negative = displacement, usual class: inhibitors | P02791 | apoferritin/1-aminoanthracene competitive binding, fluorescence; also: nearly all actives have a fitted effect of over 20% in size
# Target sequence (P02791 2-175 limits assumed): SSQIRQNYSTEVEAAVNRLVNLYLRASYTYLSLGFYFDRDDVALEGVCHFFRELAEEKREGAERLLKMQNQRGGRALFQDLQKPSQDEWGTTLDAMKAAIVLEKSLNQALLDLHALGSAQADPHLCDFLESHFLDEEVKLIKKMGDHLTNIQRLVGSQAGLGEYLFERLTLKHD
#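 Read-out: endpoint 1-AMA fluorescence, excitation 380 nm and emission 535 nm, after compounds sit 10 min at room temperature with 10 uM horse-spleen apoferritin in 50% saturated 1-AMA/PBS. Values come from four-parameter Hill fits.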
# B2AR arrestin – beta2AR (human) beta-arrestin recruitment activity; P07550; beta-arrestin recruitment to beta2AR, cell-based reporter; Potency, µM (doses to about 46.1 µM), for the others: top-dose activation, actives largely listed as activators; hit rate 0.02% among 330,000; AID 492947;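 also: 0% = DMSO controls and full agonism = EC100 isoproterenol or metaproterenol; nearly all actives have a fitted effect of over 65% in size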
# FEN1 inhibitor – inhibitors of human flap endonuclease 1 | P39748 | Recombinant FEN1 flap cleavage, fluorescence, 15 min | Potency, µM (top dose mostly 114 µM), inactives show at the highest dose activity change, negative = inhibition, actives largely listed as inhibitors | hit rate 0.35% among 390,000 | AID 588795; also: nearly all actives have a fitted effect of over 65% in size
# Target sequence (P39748 whole entry, looked up): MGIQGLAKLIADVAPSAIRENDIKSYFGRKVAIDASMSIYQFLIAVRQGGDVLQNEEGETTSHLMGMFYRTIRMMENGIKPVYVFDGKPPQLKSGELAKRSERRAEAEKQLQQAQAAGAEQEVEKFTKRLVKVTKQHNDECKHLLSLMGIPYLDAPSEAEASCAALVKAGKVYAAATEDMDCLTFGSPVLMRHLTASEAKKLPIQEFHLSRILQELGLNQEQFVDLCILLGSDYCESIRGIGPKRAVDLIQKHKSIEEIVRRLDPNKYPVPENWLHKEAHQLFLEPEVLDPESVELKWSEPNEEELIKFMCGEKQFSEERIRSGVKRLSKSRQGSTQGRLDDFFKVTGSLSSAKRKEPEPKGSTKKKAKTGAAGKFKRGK
#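 Concentration–response screening of FEN1 (10 nM): 15 min compound preincubation at room temperature, reaction started with 50 nM substrate and read at 0 and 15 min. Corrected, normalized data were fitted by a four-parameter Hill equation.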
# BCR signal inh – blocks chronic active B-cell receptor signaling. hit rate 0.05% among 340,000. AID 493014. ABC-DLBCL IkBa-CBG/CBR reporter, luminescence ratio, 4 h. Potency, µM (highest dose often 46.1 µM), for inactives: at the highest dose activity change, negative = inhibition, most hits filed as inhibitors; active = well fitted inhibition curve with a large enough effect in the signal ratio, with a control signal flat, not every such curve was filed as active; inconclusive = small, poorly fitted or top-dose-only effect, or effect the other way, or a change in a side signal; the % refers to the signal ratio;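 also: plate controls were basal doxycycline-induced cells for no effect and cells given 10 µM MG132 for full effect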
#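 Cell line TMD8 (human ABC DLBCL), stably expressing tet-inducible CBG68-IkBa fusion and CBR; IMDM/0.5% FBS; cpd up to 46 uM; dox induction, 4 h, 37C/5% CO2; dual luminescence; green/red ratio; MG132 control.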
# Pin1 inhibitor – inhibitors of human Pin1; Potency, µM (doses to about 115 µM), for inactives: top-dose activity, negative = inhibition, hits mostly inhibitors; Q13526; hit rate 0.009% among 390,000; AID 504891; Pin1 FP peptide displacement, HiFluor488, 10 min; active = well fitted inhibition curve with a large enough effect in the polarisation, with a control signal flat, not every such curve was filed as active; inconclusive = small, poorly fitted or top-dose-only effect, or effect the other way, or a change in a side signal; inactive = no such curve, though single readings can be large or run the other way; the % refers to the polarisation
# Target sequence (Q13526 whole entry, looked up): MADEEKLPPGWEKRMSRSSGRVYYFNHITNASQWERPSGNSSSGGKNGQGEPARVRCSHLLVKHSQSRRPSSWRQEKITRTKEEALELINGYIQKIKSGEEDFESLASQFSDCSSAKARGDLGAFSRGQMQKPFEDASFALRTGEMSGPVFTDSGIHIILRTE
# Tb PGK inh – inhibitors of T. brucei phosphoglycerate kinase; AID 602233; Potency, µM (highest dose often 57.5 µM), inactives show at the highest dose activity change, negative = inhibition, hits mostly inhibitors; hit rate 0.043% among 380,000; PGK/GAPDH coupled, Kinase-Glo luminescence, 60 min; P07378; also: nearly all actives have a fitted effect of over 60% in size
#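 Luminescent ATP detection (Kinase-Glo Plus) follows a 60-minute room-temperature incubation, with wells lacking PGK as controls. Buffer: 100 mM TEA (pH 7.6), 5 mM MgCl2, 0.01% Tween-20. Coupling enzyme GAPDH (100 nM final) supplies unstable 1,3-BPG in-well.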
# Active calls of the source: *; i = inactive; ? = inconclusive; nt = no result shown. Unless noted, calls follow the shape of the dose curve; as a rule, active = well fitted curve in the direction sought with a large enough effect; inconclusive = small, poorly fitted or top-dose-only effect, or another doubt; inactive = no such curve, though single readings can be large; an effect the other way counts as inactive or inconclusive. Unless noted, % is scaled to controls: 0 for no effect and ±100 for the full control effect; potency is read from the fitted curve at half-maximal effect.
SMILES,Anesthetic bind,B2AR arrestin,FEN1 inhibitor,BCR signal inh,Pin1 inhibitor,Tb PGK inh
O=C1c2ccccc2-c2onc3ccc(NCc4ccco4)c1c23,?,0%,8.9µM*,?,?,-18%
CCN(CC)c1ccc(/C=C/[N+](=O)[O-])cc1,?,0%,?,-11%,?,-5%
CCOc1ccc(C2CC(c3c(O)n(C4CCCCC4)c(=O)[nH]c3=O)=Nc3ccccc3S2)cc1 (stereo not drawn),41%,nt,-22%,nt,7%,nt
COc1cc(/C=C/[N+](=O)[O-])ccc1O,-13%,0%,?,21µM*,-26%,1%
COc1ccc(CCN2CCC(CNC(=O)c3cnn(-c4ccc(C)cc4)c3C3CCN(C(=O)OC(C)(C)C)CC3)CC2)cc1,42%,nt,-17%,nt,8%,i
COc1cc2c(cc1O)C[C@H]1NCCc3cc4c(c-2c31)OCO4,1%,-1%,10µM*,3%,?,-3%
NC(N)=Nc1ccc2[nH]c3c(c2c1)C[C@@]1(O)[C@H]2Cc4ccc(O)c5c4[C@@]1(CCN2CC1CC1)[C@H]3O5,nt,0%,50µM*,23µM*,?,-3%
N[C@@H](CCl)C(=O)O,nt,nt,-3%,nt,-9%,0%
CC(C)CCOP(=O)(c1ccc(N(C)C)cc1)C(O)c1c(Cl)cccc1Cl (stereo not drawn),-20%,0%,-2%,-3%,?,-2%
O=C(O)c1cccc2c1NC(C(=O)O)C1CC(Sc3ccccc3[N+](=O)[O-])C(Cl)C21 (stereo not drawn),?,-1%,45µM*,?,nt,11µM*
C[C@@H]1O[C@@H](O[C@H]2CC[C@@H](O[C@H]3[C@H](O)C[C@H](c4ccc5c(c4O)C(=O)C4=C(C5=O)[C@@]5(O)C(=O)C[C@](C)(O[C@H]6CC[C@H](O[C@H]7C=CC(=O)[C@H](C)O7)[C@H](C)O6)C[C@@]5(O)C=C4)O[C@@H]3C)O[C@H]2C)C=CC1=O,-24%,nt,nt,nt,nt,nt
CN1CCc2cc3c(c4c2[C@H]1Cc1ccccc1-4)OCO3,-11%,nt,nt,nt,nt,nt
C[CH2][Hg][S]c1ccccc1C(=O)O,6%,nt,22µM*,nt,-10%,-2%
COc1cc(C(O)P(=O)(OCC(C)C)c2ccc(N(C)C)cc2)cc(OC)c1OC (stereo not drawn),-2%,-1%,6%,?,0%,-7%
O=C(O)c1ccccc1Sc1c([N+](=O)[O-])cc(C(F)(F)F)cc1[N+](=O)[O-],-9%,0%,1%,?,2%,5%
CCCCCCC[n+]1ccc(-c2cc[n+](CCCCCCC)cc2)cc1,-3%,0%,-1%,0%,2%,4%
CN(C)c1ccc(/C=C/c2cc[n+](C)c3ccccc23)cc1,?,4%,35µM*,2%,9%,?
NC(Cc1cc(O)c(O)cc1O)C(=O)O (stereo not drawn),nt,0%,3.2µM*,-8%,nt,nt
OC12ONC(c3ccccn3)C1N1CCC2CC1 (stereo not drawn),-5%,18µM*,3%,?,?,4%
CCOc1ccc(-c2cc(C(=O)N3CCN(S(=O)(=O)c4cc(Cl)ccc4OC)CC3)[nH]n2)cc1,-3%,nt,-20%,nt,64%,-5%
O=C1c2ccccc2C(=O)c2ccccc21,36%,nt,nt,nt,nt,nt
COc1ccc(NC(=O)CCn2cnc3onc(-c4ccc(F)cc4)c3c2=O)cc1OC,56%,nt,-3%,nt,3%,i
Cc1ccc(NS(=O)(=O)c2ccc(Cl)c(N=Nc3c(O)[nH]c(=O)[nH]c3=O)c2)cc1Cl,nt,0%,45µM*,1%,?,-19%
CCCCCCCCCCCCCCCC[n+]1ccccc1,?,nt,79µM*,nt,9%,-7%
CC(C)N1C(=O)/C(=C/C=C/c2ccco2)C(=O)N(Cc2ccco2)C1=O,?,3%,56µM*,-3%,?,?
SMILES,Anesthetic bind,B2AR arrestin,FEN1 inhibitor,BCR signal inh,Pin1 inhibitor,Tb PGK inh
O=C1NC(=O)N(c2ccc3c(c2)OCO3)C(=O)/C1=C\c1ccc(-c2ccccc2C(=O)O)o1,0%,-1%,?,-7%,?,-19%
CCOC(=O)C1=C(O)/C(=C/c2ccc(-c3ccccc3C(=O)O)o2)SC1=Nc1ccc(C)cc1,?,-1%,40µM*,?,27%,-13%
FC(F)(F)c1cccc(-c2nc3nc(Cl)c(Cl)nc3[nH]2)c1,4%,0%,1%,?,?,-7%
C=C1CCC(O)C/C1=C/C=C1\CCC[C@]2(C)[C@@H]([C@H](C)CCCC(C)C)CC[C@@H]12 (stereo partly drawn),-8%,nt,nt,nt,nt,nt
CCN1/C(=C\C=C\C2=[N+](CC)c3ccccc3C2(C)C)C(C)(C)c2ccccc21,28µM*,-1%,45µM*,?,?,?
C[n+]1cc(P(=S)(c2ccccc2)c2ccccc2)n2ccccc21,nt,nt,nt,nt,-3%,nt
CC(C)C12CN3CC(C(C)C)(CN(C1)C3c1ccccn1)C2=O (stereo not drawn),0%,nt,-3%,nt,-7%,-3%
CCN1C(=O)C(=C/C=C/c2ccco2)C(=O)N(CC)C1=S,-13%,-1%,22µM*,2%,?,?
COc1cccc2c1C(=O)c1c(O)c3c(c(O)c1C2=O)C[C@@](O)(C(=O)CO)C[C@@H]3O[C@H]1C[C@H](N)[C@H](OC2CCCCO2)[C@H](C)O1 (stereo partly drawn),nt,nt,18µM*,nt,nt,nt
CCOC(=O)N1CCN(/[N+]([O-])=N/Oc2ccc([N+](=O)[O-])cc2[N+](=O)[O-])C(C)C1 (stereo not drawn),43%,nt,-17%,nt,35%,nt
CN1C(=O)/C(=C/c2cccn2-c2ccc3ccccc3c2)C(=O)NC1=S,?,0%,?,?,nt,-16%
C/C(=C/CCC(C)[C@H]1CC[C@@]2(C)C3=C(CC[C@]12C)[C@@]1(C)CCC(=O)C(C)(C)[C@@H]1CC3)C(=O)O (stereo partly drawn),-5%,-1%,50µM*,0%,39%,-4%
C=CCN1C(=O)NC(=O)/C(=C\c2ccc(-c3ccccc3[N+](=O)[O-])o2)C1=O,40µM*,0%,?,?,-3%,-1%
CCc1ccc(NC(=O)c2ccc3oc(=O)n(Cc4ccccc4)c3c2)cc1,79%,nt,-2%,nt,4%,9%
Cc1cc(C(C#N)c2ccc(Cl)cc2)c(Cl)cc1NC(=O)c1cc(I)cc(I)c1O (stereo not drawn),nt,0%,28µM*,?,nt,-28%
Cc1ccc(N2C(=O)/C(=C/c3ccc(CN(CCC#N)S(C)(=O)=O)o3)C(=O)NC2=S)cc1,?,0%,35µM*,7%,?,?
